Screens: PubChem, National Center for Advancing Translational Sciences (NCATS)
Shown are actives, neighbours in structure and some others; about 7.4% of the full set was active somewhere.
Rab9 promoter act = Rab9 promoter activation; Huh7 Rab9 promoter-luciferase reporter, luminescence, 24 h; Potency, µM (series often up to 9.22 µM), inactives show top-dose activation, negative = inhibition, usual class: activators; 320,000 compounds, 2.8% hits; note: % of control where 0% means no effect; nearly all actives have a fitted effect of over 60% in size
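Luminescence read-out: Huh7 cells stably expressing Rab9-luciferase, treated 24 h with compound at 37 °C, then lysed with luciferase reagent for 10 min at ambient before reading.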
ELG1 genotoxic = genotoxicity induction in ELG1-luciferase HEK293T cells | HEK293T ELG1-luciferase reporter, luminescence, 16 h | Potency, µM (top dose mostly 46 µM), for the others: top-dose activity change, positive = activation, hits mostly activators | 330,000 compounds, 1.3% hits | AID 504466; note: % of control where 0% means no effect; nearly all actives have a fitted effect of over 60% in size
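ELG1-luciferase HEK293T cells, 2,000/well; compound pinned in; 16 hr, 37 °C, 5% CO2; ONE-Glo, 30 min RT; luminescence on CCD imager.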
SMN2 splice up = SMN2 splice variant enhancement; HEK293 SMN2-luciferase splicing reporter, luminescence, 30-36 h; Potency, µM (series often up to 46.1 µM), inactives show at the top dose activity change, positive = activation, hits mostly activators; 210,000 compounds, 2.8% hits; AID 1458; note: % of control where 0% means no effect; nearly all actives have a fitted effect of over 55% in size
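qHTS luciferase splicing reporter: luminescence rises when SMN2 exon 7 is included in transfected HEK293 cells. Compound exposure lasted 30-36 h at 37C, with 4.5 mM final sodium butyrate as control, followed by a ONE-Glo read.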
FLuc counter = firefly luciferase modulation, counter-screen for miR-21 project. P08659. purified FLuc, Km substrates, luminescence inhibition. Potency, µM (top dose mostly 57.5 µM), for inactives: at the top dose activity change, negative = inhibition, actives largely listed as inhibitors. 360,000 compounds, 6.9% hits;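 note: plate controls were vehicle for no effect and reference inhibitor for full effect; nearly all actives have a fitted effect of over 55% in size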
Target sequence (P08659 whole entry, looked up): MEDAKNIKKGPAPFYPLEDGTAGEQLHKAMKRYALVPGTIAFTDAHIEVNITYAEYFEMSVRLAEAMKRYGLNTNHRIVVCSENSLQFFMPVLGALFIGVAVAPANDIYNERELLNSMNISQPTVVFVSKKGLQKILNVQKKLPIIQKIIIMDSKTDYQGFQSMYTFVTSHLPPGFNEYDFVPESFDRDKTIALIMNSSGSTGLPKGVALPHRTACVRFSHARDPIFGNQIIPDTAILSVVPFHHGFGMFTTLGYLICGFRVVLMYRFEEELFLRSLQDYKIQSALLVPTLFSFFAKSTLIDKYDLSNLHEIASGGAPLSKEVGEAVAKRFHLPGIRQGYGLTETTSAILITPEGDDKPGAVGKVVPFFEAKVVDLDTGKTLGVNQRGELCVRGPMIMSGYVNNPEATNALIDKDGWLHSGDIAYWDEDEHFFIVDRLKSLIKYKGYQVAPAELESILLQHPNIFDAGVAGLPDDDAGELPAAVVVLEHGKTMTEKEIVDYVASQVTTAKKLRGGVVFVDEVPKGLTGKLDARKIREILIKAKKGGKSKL
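Purified P. pyralis luciferase (10nM final) with 10uM D-luciferin and 10uM ATP (Km levels) in 50mM Tris acetate pH 7.5, 10mM Mg acetate, 0.01% Tween-20, 0.05% BSA; qHTS 6-point titration, ~60 µM downward; luminescence read.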
Luc counter = counter-screen: inhibitors of Kinase-Glo firefly luciferase; Kinase-Glo luciferase, ATP luminescence, 8 min; Potency, µM (top dose mostly 38.3 µM), without a hit: top-dose activity change, negative = inhibition, usual class: inhibitors; 200,000 compounds, 0.28% hits; note: % is set by controls: 0 for no effect and ±100 for the full control effect; nearly all actives have a fitted effect of over 60% in size
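Light output from Kinase-Glo luciferase with luciferin and 10 uM ATP in 50 mM imidazole pH 7.2, KCl, MgCl2, Tween 20, BSA; compound pin-delivered, 8-min ambient incubation, then luminescence read.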
NPC1 promoter act = NPC1 promoter activation. AID 485313. Potency, µM (highest dose often 9.22 µM), for inactives: at the top dose activation, actives largely listed as activators. 320,000 compounds, 2.4% hits. Huh7 NPC1 promoter luciferase reporter, 24 h; note: % of control where 0% means no effect; nearly all actives have a fitted effect of over 60% in size
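Cells: Huh7 expressing luciferase under the NPC1 promoter, 1500/well. Seeded 2 h, compound added, incubated 24 h at 37 °C. Luciferase reagent, 10 min ambient, then luminescence.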
Numbers without * were called inactive; ? = inconclusive; . = no result given; [ ] = remark or other dose. Calls come from the whole dose curve; as a rule, active = well fitted curve in the direction sought with a large enough effect; inconclusive = small, poorly fitted or top-dose-only effect, or another doubt; inactive = no such curve, though single readings can be large; an effect the other way counts as inactive or inconclusive. Potency is the fitted concentration of half-maximal effect.

SMILES	Rab9 promoter act	ELG1 genotoxic	SMN2 splice up	FLuc counter	Luc counter	NPC1 promoter act
COc1cc(OC)c2c(=O)cc(-c3ccccc3)oc2c1	?	23µM*	.	5.4µM*	.	?
O=C(COC(=O)C1CCCCC1)Nc1ccccc1OC(F)F	-3%	0%	1%	24µM*	-1%	-4%
Cc1ccccc1-n1c(=O)c2c3c(sc2n2cnnc12)CCCC3	.	.	-11%	-3%	.	.
O=C(Nc1nnc(C2CC2)s1)c1ccco1	3.2µM*	?	30%	?	-9%	?
COC(=O)c1sccc1NC(=O)Nc1ccccc1F	-1%	4%	.	13µM*	13µM*	1%
O=C(COc1ccccc1)Nc1nnc(-c2ccc(F)cc2)o1	-3%	-9%	.	0%	.	-3%
Nc1nc2ccccc2n1C(=O)c1ccc(F)cc1	0.28µM*	1.2µM*	.	1.3µM*	?	0.5µM*
Cc1c(Cl)cccc1NC(=O)c1ccc2c(c1)CCN2S(=O)(=O)c1ccccc1	.	.	-3%	4%	.	.
CCCC(=O)Nc1ccc(-c2nc3ncccc3o2)cc1	2µM*	?	.	13µM*	.	2.2µM*
O=C(Nc1ccccc1F)c1ccc(CSc2ncccn2)cc1	3.5µM*	?	?	?	?	3.5µM*
Cc1ccc(O)c(C2=Nc3ccccc3C2(C)C)c1	?	?	11%	12µM*	-6%	29%
Cc1cc(C)c2c(-n3cccc3)c(C(=O)NCCc3ccc(Cl)cc3)sc2n1	.	.	.	-1%	.	.
CC(C)CC(=O)NNC(=S)Nc1ccc(S(N)(=O)=O)cc1	3%	-1%	7%	-19%	-2%	-3%
O=C(NCCc1cccs1)c1ccc(Cn2c(SCc3cccc(F)c3)nc3cccnc32)cc1	.	.	3%	-1%	.	.
O=C(/C=C/c1ccccc1)N1CCN(Cc2cc(=O)n3nc(-c4ccccc4)sc3n2)CC1	.	.	.	4%	.	.
CC(=O)N1N=C(c2ccc(Cl)cc2)CC1c1ccc([N+](=O)[O-])cc1 (stereo not given)	3%	-1%	.	-1%	.	-5%
CCc1ccccc1NC(=O)c1ccoc1C	-8%	0%	1%	0%	-1%	-5%
O=C(N/N=C/c1ccc2c(c1)OCO2)C(=O)Nc1ccccc1Cl	0%	?	.	-1%	.	5%
CC(/C=C/c1ccc(OCc2ccccc2)cc1)=N\O	2.8µM*	15µM*	11µM*	2.4µM*	-5%	2.8µM*
COc1ccccc1Nc1nc(NCc2ccco2)c2ccccc2n1	-14%	-10%	.	19µM*	.	2%
O=c1cc(/C=C/c2ccccc2)oc2ccccc12	2.2µM*	2.6µM*	11µM*	6µM*	-1%	?
CS(=O)(=O)C1=NSC2=NC(=O)/C(=C\c3cccn3-c3ccc(Cl)cc3)C(=N)N21	-10%	1%	10%	-1%	-2%	0%
CCOc1ccc(C2NC(=O)C(C#N)=C(S)N2c2ccc(C)cc2)cc1OC (stereo not given)	-1%	12%	-13%	17µM*	-1%	-2%
CCN=c1scc(-c2ccc(F)cc2)n1/N=C/c1ccccn1	3.2µM*	10µM*	13µM*	9.5µM*	2%	2.5µM*
CSc1ccccc1OCc1cc(C(=O)N(C)C(C)c2nc(C)cs2)no1 (stereo not given)	3%	-8%	.	-8%	.	4%
CC(C)(Oc1ccc(-c2cccc3ccccc23)cc1)C(=O)O	.	.	-1%[9.22 µM]	.	-1%[7.66 µM]	.
O=C(Nc1ccccc1C(F)(F)F)c1noc2c1CCCCC2	.	.	11µM*	2.7µM*	.	.
O=C(N/N=C/c1ccncc1)c1cc2ccccc2o1	-2%	2%	14%	21µM*	1%	-3%
Cc1c(CCC(=O)O)c(=O)oc2cc3occ(-c4ccc(Br)cc4)c3cc12	-5%	0%	.	17µM*	.	-6%
